The text below walks through data of PubChem BioAssay (NCATS).

The structures appear in SMILES notation. Records with an inconclusive call do not appear. Active and inactive are the calls of the source. Calls follow the shape of the dose curve; as a rule, active = well fitted inhibition curve with a large enough effect; inconclusive = small, poorly fitted or top-dose-only effect; inactive = no such curve, though single readings can be large or run the other way.
% is scaled to controls: 0 for no effect and ±100 for the full control effect; potency is read from the fitted curve at half-maximal effect.

The subject of this assay is Zika virus NS2B-NS3 protease (unlinked complex). Description: Primary screen GU Rhodamine qHTS for Zika virus inhibitors: Unlinked NS2B-NS3 protease assay (AID 1347159). Also: nearly all actives have a fitted effect of over 60% in size. To be noted: Recombinant ZIKV NS2B-NS3 protease, Rhodamine110 substrate fluorescence; series mostly up to 107 µM; activity change, negative = inhibition: at the top concentration. The essentials: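 Buffer 10 mM Tris-HCl pH 8.0, 0.01% Tween 20. Unlinked protease 25 nM; compound preincubation 15 min, RT, protected from light. Substrate Rhod110, 1.5 microM; ~15% conversion in 15 min.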
(In general: In qHTS, concentration-response curves come from the screen itself.)
In the case of `C/C=C(/C)C(=O)O[C@H]1[C@H](OC(=O)/C(C)=C\C)[C@@]23C(CC1(C)C)[C@]1(CCC4[C@@]5(C)CC[C@H](O[C@@H]6O[C@H](C(=O)O)[C@@H](O)[C@H](O[C@@H]7O[C@H](CO)[C@H](O)[C@H](O)[C@H]7O[C@@H]7O[C@@H](C)[C@H](O)[C@@H](O)[C@H]7O[C@@H]7OC[C@@H](O)[C@H](O)[C@H]7O)[C@H]6O[C@@H]6O[C@H](CO)[C@H](O)[C@H](O)[C@H]6O)C(C)(C)C5CC[C@@]4(C)[C@]1(C)C[C@H]2O)O[C@H]3O` (some centres undefined), the Potency was 3.98 µM (active).

In the case of `C=CC(C)(C)C12CC3C(=O)N4C(CC5(C(C)(C)C=C)c6ccccc6NC45)C(=O)N3C1Nc1ccccc12` (centres undefined), the “activity change, negative = inhibition” value is -14.3% [at 57.1 µM] (inactive).

Take `O=C(NCC(=O)N1CCCC1)Nc1ccc2cnccc2c1`: the “activity change, negative = inhibition” value is 0.968% (inactive).

With `C[C@@H]1CC[C@@]23CC[C@]4(C)[C@@](C=CC5[C@@]6(C)CC[C@H](O)C(C)(C)C6CC[C@]54C)(OC2=O)C3[C@H]1C` (some centres undefined), the Potency was 6.31 µM (active).

Take `Cc1ccc(C)c(-c2cc(C(F)(F)F)nn2-c2ccc(S(N)(=O)=O)cc2)c1`: the “activity change, negative = inhibition” value was 0% (inactive).

Take `CC(C)(O)c1ccc2c(c1)ncn2-c1cccc(-c2ccccc2C#N)c1`: the “activity change, negative = inhibition” value was -7.24% (inactive).

Regarding `C=C(C)C1=C[C@@]2(C)C(=CC1=O)CC[C@@H](O)[C@@H]2C`, the “activity change, negative = inhibition” value is 22.7% (inactive).

Take `COc1cccc(CN(C(=O)CC(C)(C)C)[C@H]2C[C@H](C(=O)N3CCNCC3)N(Cc3ccc4c(c3)OCO4)C2)c1`: the “activity change, negative = inhibition” value is -18.3% (inactive).

Take `CCCCc1ccc(NS(=O)(=O)c2ccc(F)cc2)cc1`: the Potency was 50.1 µM (active).

As to `CN(C)c1ccnc2sc3c(=O)n(N4CCCCCC4)cnc3c12`, the “activity change, negative = inhibition” value was -10.9% (inactive).

Take `CC(=O)C1=C(O)C=C2Oc3c(C(C)=O)c(O)c(C)c(O)c3[C@]2(C)C1=O`: the Potency is 31.6 µM (active).

As for `Cc1c(Cl)cccc1S(=O)(=O)Nc1nc(NCCc2ccccc2)nc2c1CN(Cc1ccccc1)CC2`, the Potency is 7.94 µM (active).

For the compound `CCOc1cn(-c2ccc(F)cc2C)nc1C(=O)Nc1ccc(Oc2ccnc3cc(OC)c(OC)cc23)c(F)c1`, the “activity change, negative = inhibition” value is 96.2% (inactive).

Take `N#Cc1cccc(C(=O)Nc2cc(-c3ccccc3)nn2-c2ccccc2)c1`: the “activity change, negative = inhibition” value was 14.2% (inactive).

Take `C=C1C(=O)OC2/C=C(\C)CC3C=C(CC/C=C(\C)CCC12)C(=O)O3` (centres undefined): the “activity change, negative = inhibition” value was -10.4% (inactive).

As for `NS(=O)(=O)c1ccc(NC(=O)Nc2ccc(F)cc2)cc1`, the “activity change, negative = inhibition” value was -6.79% (inactive).

As to `O=C(Nc1ccccc1)c1ccc(Nc2nnc(-c3ccc(O)cc3)c3ccccc23)cc1`, the Potency is 14.1 µM (active).

Regarding `COC1C(OC(=O)/C=C/C=C/C=C/C=C/C(=O)O)CCC2(CO2)C1C1(C)OC1CC=C(C)C` (centres undefined), the Potency is 8.91 µM (active).

On to `CC[C@H](C)/C=C(C)/C=C/C1=CC2=CC(=O)[C@]3(C)OC(=O)[C@@H](C(C)=O)[C@@H]3C2=CO1`, for which the Potency was 10 µM (active).

For the compound `C=C1CCC[C@]2(C)CC/C(=C(/CO)C(=O)OC)C[C@@H]12`, the Potency is 20 µM (active).

In the case of `COc1ccnc(CS(=O)c2nc3cc(OC(F)F)ccc3[nH]2)c1OC` (centres undefined), the “activity change, negative = inhibition” value is 0% (inactive).

On to `Oc1cccc(C2NC(=S)Nc3cccc(F)c32)c1` (centres undefined), for which the “activity change, negative = inhibition” value is 0% (inactive).

As for `CCOc1cc(C(C)(C)C)ccc1C1=NC(C)(c2ccc(Cl)cc2)C(C)(c2ccc(Cl)cc2)N1C(=O)N1CCN(CCCS(C)(=O)=O)CC1` (centres undefined), the “activity change, negative = inhibition” value is 78.8% (inactive).

Turning to `C=C(CCC1C(C)(O)CCC2C(C)(C)C(O)CCC12C)C(O)CO` (centres undefined), the Potency is 39.8 µM (active).

As for `CCc1c(Cl)c(O)c(Cl)c(O)c1C(=O)O[C@H]1[C@H](O)[C@H](OC)[C@H](OC/C2=C\C=C\C[C@H](O)/C(C)=C\[C@H](CC)[C@@H](O[C@@H]3OC(C)(C)[C@@H](OC(=O)C(C)C)[C@H](O)[C@@H]3O)/C(C)=C/C(C)=C/C[C@@H]([C@@H](C)O)OC2=O)O[C@@H]1C`, the Potency was 11.2 µM (active).

Turning to `COc1ccc(C2=NC(c3ccc(Cl)cc3)C(c3ccc(Cl)cc3)N2C(=O)N2CCNC(=O)C2)c(OC(C)C)c1` (centres undefined), the “activity change, negative = inhibition” value is 8.98% (inactive).

Take `Cc1nc(Nc2cnn(C3CCNCC3)c2)nc2c1N(C)C(=O)c1cc3ccccc3cc1N2C`: the “activity change, negative = inhibition” value is 60% (inactive).

`CCN(CCNC(=O)Nc1ccccc1Br)c1cccc(C)c1`: the “activity change, negative = inhibition” value was 0% (inactive).

Consider `COC(=O)C[C@H]1C(C)(C)[C@H](OC(=O)c2ccccc2)C2CC3=C4CC(=O)O[C@@H](c5ccoc5)[C@]4(C)CCC3[C@@]1(C)C2=O` (some centres undefined), for which the “activity change, negative = inhibition” value was 9.14% [at 57.1 µM] (inactive).

Regarding `COc1cc(CCc2ccc(OCC=C(C)C)cc2)cc(OC)c1OC`, the “activity change, negative = inhibition” value is -3.4% (inactive).

`COC(=O)C[C@H]1[C@]2(C)C3=C(C)[C@H](c4ccoc4)C[C@H]3O[C@@H]2[C@H](O)C2[C@](C)(C(=O)OC)C=CC(=O)[C@@]21C` (some centres undefined): the “activity change, negative = inhibition” value is 5.91% [at 57.1 µM] (inactive).

Regarding `CNC(=O)c1ccc2c(c1)CCO[C@H]2CCN1CCN(c2ccc(OC)cc2)CC1`, the “activity change, negative = inhibition” value is 3.76% (inactive).

Consider `CC12CCC3C1C(c1c(cc(O)c(C(=O)c4ccccc4)c1O)O2)C3(C)C` (centres undefined), for which the Potency is 8.91 µM (active).

Turning to `COc1cc2c(cc1NS(=O)(=O)c1ccc(Br)cc1C)n(C)c(=O)n2C`, the “activity change, negative = inhibition” value was -12.2% (inactive).

In the case of `OC(CC1c2ccccc2-c2cncn21)C1CCCCC1` (centres undefined), the “activity change, negative = inhibition” value is 13.4% (inactive).

Take `Cc1nc(-c2cn3c(n2)-c2ccc(-c4cnn(C(C)(C)C(N)=O)c4)cc2OCC3)n(C(C)C)n1`: the “activity change, negative = inhibition” value was 0.483% (inactive).

On to `COc1cc(Br)c(S(=O)(=O)Nc2ccc(Cl)c(O[C@@H]3CCN(C)C3)c2)cc1OC`, for which the “activity change, negative = inhibition” value was 31.9% (inactive).

Take `O=C(N[C@H]1CCN(C(=O)c2cc(C(F)(F)F)cc(C(F)(F)F)c2)[C@H](Cc2ccc(Cl)cc2)C1)c1ccnc2ccccc12`: the “activity change, negative = inhibition” value is 10.4% [at 57.1 µM] (inactive).

As for `CCNC1(C(N)=O)CN(c2nc(C)nc3c(-c4ccc(Cl)cc4)c(-c4ccccc4Cl)nn23)C1`, the “activity change, negative = inhibition” value is -11.7% (inactive).
